For orientation: inhibition means the drop in the measured response relative to a control, in per cent.

The campaign covered roughly 360,000 compounds. About 6,200 (1.7%) were called active. Only a selection was taken, and actives are over-represented in it overall. Values without a mark were called inactive.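 The calls were made as follows: active = inhibition of at least 50% at 20 µM; inactive = the rest.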

The test can be described thus: inhibition of PEG-3 promoter activity – cell-based, HeLa, luciferase luminescence, primary screen (AID 588405). The settings on record: HeLa PEG-Prom luciferase reporter, overnight, at 20 µM, stronger effect = higher value. Background: Reporter assays use an easily measured gene product as a stand-in for the process of interest.
`Cc1ccc(C)c(C(O)c2ncc(-c3cccc4ccccc34)[nH]2)c1` (configuration not stated): the inhibition was 17.3%.

As to `Cc1coc(C)c1C(=O)CC1(O)C(=O)N(C)c2ccc(Cl)cc21` (configuration not stated), the inhibition is 7.27%.

`O=[N+]([O-])c1ccc(C=Nc2ccc(Cl)cc2Cl)s1`: the inhibition is 47.5%.

For the compound `CC12CCC(=O)C=C1CCC1C2C(O)CC2(C)C1CCC2(O)C(O)CO` (configuration not stated), the inhibition is 10.9%.

Consider `Cc1ccc2sc(N(CCN(C)C)C(=O)/C=C/c3cccs3)nc2c1C`, for which the inhibition is 19.8%.

With `COc1ccc(CNC(=O)c2ccc(-c3cccnc3)c3ccoc23)cc1OC`, the inhibition was 10.8%.

On to `O=C(NCc1ccccc1Cl)c1csc([C@@H]2O[C@H](CO)[C@@H](O)[C@H]2O)n1`, for which the inhibition is 9.43%.

For `CCCc1nc(N2CCN(C)CC2)c2sc(=S)n(-c3ccccc3)c2n1`, the inhibition was 30.8%.

With `Cc1noc(C)c1COC(=O)Cn1c(C)nc2ccccc21`, the inhibition was 8.44%.

As to `Cn1cncc1C#Cc1c(-c2ccsc2)sc2ccccc12`, the inhibition is 44.3%.

With `CC1CCN(c2nc3c(c(=O)[nH]c(=O)n3C)n2CCCc2ccccc2)CC1`, the inhibition is -2.12%.

For the compound `Oc1ccc2ccccc2c1N=Nc1nccs1`, the inhibition is 97.5% (active).

For the compound `COc1cc(/C=C/C2=CC(C)(C)NC(=S)N2)cc(OC)c1OC`, the inhibition was 4.8%.

On to `CNC(=O)c1ccsc1NC(=O)c1ccc(S(=O)(=O)N2CCc3ccccc32)cc1`, for which the inhibition is 50.7% (active).

As for `COc1cc(/C=N/NC(=O)c2cc(-c3ccccc3C)nc3ccccc23)cc(OC)c1O`, the inhibition is 10.1%.

For `COc1ccc(Cl)cc1-c1cc(C(=O)Nc2cc(OC)c(OC)c(OC)c2)[nH]n1`, the inhibition is 33.8%.

Consider `CCn1c(=O)c(=O)[nH]c2c(=O)oc3ccc(S(=O)(=O)Nc4ccc(OC)cc4)cc3c21`, for which the inhibition is -5.21%.

Consider `CC(C)CC(N=C1NC(C)(C)Cc2ccccc21)C(=O)O` (configuration not stated), for which the inhibition was 0.64%.

Turning to `CN1OC[C@@H]2CN(C(=O)c3cccc4ccccc34)[C@H](c3ccc(N4CCCCC4)cc3)C[C@@H]21`, the inhibition was 1%.

With `Cc1cccc(C)c1NC(=O)CN1CCN(c2ccc(F)cc2)CC1`, the inhibition is 5.77%.

For `COC(=O)c1cc(NC2c3ccccc3C(=O)N2c2ccc(Cl)cn2)cc(C(=O)OC)c1` (configuration not stated), the inhibition is -65.5%.

As to `O=C(Nc1cccc(F)c1)NC1CCCCCCC1`, the inhibition was -273%.

Consider `CN1CCC[C@@H]1CCO[C@](C)(c1ccccc1)c1ccc(Cl)cc1`, for which the inhibition is 14.3%.

Turning to `Cc1ccc(C(=O)N2CCN(S(=O)(=O)N3CCOCC3)CC2)cc1`, the inhibition is 5.77%.

As for `c1ccc(C[C@H]2CNCCN2CCC23CC4CC(CC(C4)C2)C3)cc1`, the inhibition was 96.8% (active).

On to `CC(C)(C(=O)N1CCC1(C)C(=O)NS(=O)(=O)c1ccc(Br)cc1)c1ccccc1` (configuration not stated), for which the inhibition was 3.42%.

For the compound `CC1(C(=O)NS(=O)(=O)c2cccc(F)c2)CCN1C(=O)Cc1cc(F)ccc1F` (configuration not stated), the inhibition was 7.15%.

Take `Cc1ccc2c(C(=O)CN3CCCC3)c(C)[nH]c2c1`: the inhibition was 7.2%.

Take `Cc1cc(C)cc(Oc2nc3c(C)cccn3c(=O)c2/C=C(\C#N)C(=O)NC2CCS(=O)(=O)C2)c1` (configuration not stated): the inhibition was 61.6% (active).

On to `O=C(CNC(=O)OCc1ccccc1)Oc1cc2oc(=O)cc(-c3ccccc3)c2cc1Cl`, for which the inhibition was 11.5%.

For the compound `CCc1ccc(OC2(C)CCN(CCOc3ccc(C)cc3)C2)cc1` (configuration not stated), the inhibition was 15.4%.

Consider `CC1(C(=O)NS(=O)(=O)Cc2cccc(Cl)c2)CCN1C(=O)Cc1ccc(Cl)cc1Cl` (configuration not stated), for which the inhibition is -1.37%.

On to `COc1ccc(N2C(=O)CCC(C(=O)Nc3ccccn3)C2c2ccc(OC)c(OC)c2)cc1` (configuration not stated), for which the inhibition was 12.5%.

Consider `COc1ccc(NC(=O)C2Cc3c(-c4ccc(Cl)cc4)ccnc3O2)cc1` (configuration not stated), for which the inhibition is 22.6%.

As to `COc1ccc(OC)c(S(=O)(=O)N2CCCC(C(=O)NCCc3ccccc3)C2)c1` (configuration not stated), the inhibition was 5.79%.

For the compound `CCN1CCCC1CNC(=O)c1ccc2c(c1)NC(=O)/C(=C\c1ccccc1F)S2` (configuration not stated), the inhibition was 56.9% (active).

As to `CCCNC(=O)C1(C)CCN(C(=O)c2ccccc2OC(F)(F)F)C1` (configuration not stated), the inhibition is -13.6%.

Regarding `c1ccc(Cc2c(-c3ccco3)nc3c4ccccc4ccn23)cc1`, the inhibition was -310%.

As for `Cc1ccc(C)c(N2CCN(C(=O)CCCn3c(=O)c4cccn4c4cccnc43)CC2)c1`, the inhibition is 34.6%.

As to `Nc1ncnc2c1ncn2[C@@H]1O[C@H](C(=O)NCC(F)(F)F)[C@@H](O)[C@H]1O`, the inhibition was 4.09%.

As to `COc1cccc2sc3cc(NCC[C@@H]4CCCN4C)ccc3c(=O)c12`, the inhibition is -254%.

In the case of `COc1ccc(-c2[nH][nH]c(=O)c2NC(=O)c2ccc([N+](=O)[O-])cc2)cc1`, the inhibition is 9.48%.

With `Cc1nnc(SCC(=O)N2c3ccccc3C(C)(c3ccc(Cl)cc3)CC2(C)C)s1` (configuration not stated), the inhibition was 51.1% (active).

Regarding `Cc1cc2oc(=O)cc(CN3CCN(S(=O)(=O)c4cccs4)CC3)c2cc1C(C)C`, the inhibition was 51.9% (active).

Regarding `O=C(CSc1cccc2cccnc12)N/N=C/c1cccnc1`, the inhibition is 74.3% (active).

Consider `COc1cccc(NC(=O)C2(C)CCN2Cc2ccccc2Cl)c1` (configuration not stated), for which the inhibition was 12.9%.

As for `CCCNC(=O)c1cc(C2CCCCN2S(=O)(=O)c2cn(C)cn2)on1` (configuration not stated), the inhibition was -3.04%.

Take `CC1(c2cccc([N+](=O)[O-])c2)CC(C)(C)N(C(=O)c2ccccc2)c2ccccc21` (configuration not stated): the inhibition is 34.9%.

On to `Fc1cccc(Cc2c(-c3ccc(Cl)cc3)nc3ccc(Cl)cn23)c1`, for which the inhibition was -75.2%.

Consider `Cc1cc2nc(-c3ccc(Cl)cc3)c(Cc3cccc(F)c3)n2c(C)c1Br`, for which the inhibition was -7.74%.

Consider `N#C/C(=C(/O)COC(=O)COc1ccc(Cl)cc1)c1nc2ccccc2[nH]1`, for which the inhibition is 71.2% (active).

With `OC[C@H]1O[C@@H](c2nc(-c3nc(-c4ccc(F)cc4)no3)cs2)[C@H](O)[C@@H](O)[C@H]1O`, the inhibition is -42.8%.

For the compound `CCN1CCC(O)(/C=C/c2ccc(C)cc2)C(C(=O)/C=C/c2ccc(C)cc2)C1` (configuration not stated), the inhibition was 97.7% (active).

With `CN1CCN(C2Cc3ccc(Cl)cc3Sc3ccc(F)cc32)CC1` (configuration not stated), the inhibition was 76% (active).

With `COC(=O)[C@H](CCSC)NC(=O)Nc1ccc(OC)cc1`, the inhibition is 10.2%.

For `CCOC1=C2[C@@H](CN(S(=O)(=O)c3ccc(C)cc3)[C@H]2c2ccccc2F)[C@H]2C(=O)N(Cc3ccccc3)C(=O)[C@H]2C1`, the inhibition is 6.76%.

For the compound `Cc1nnsc1S(=O)(=O)Cc1ccccc1Cl`, the inhibition was 14.5%.

As for `COc1ccc2cc(C(=O)NCC3CCCO3)[nH]c2c1` (configuration not stated), the inhibition is -95.8%.

On to `COc1ccc2c(c1OC)C(=O)OC2Nc1nc(-c2ccccc2)cs1` (configuration not stated), for which the inhibition was 104% (active).

For `Cc1ccc(S(=O)(=O)N2CC[C@H]3[C@@H](C2)C(=O)C[C@@H](c2ccccc2)N3S(=O)(=O)c2ccc(C)cc2)cc1`, the inhibition is -19.4%.

With `OC(c1ccc(Cl)cc1)c1ncc(-c2ccc(Cl)cc2)[nH]1` (configuration not stated), the inhibition is -29.5%.

Turning to `C/C(=N\NC(=O)Cc1ccc(Cl)cc1)c1ccccn1`, the inhibition was 104% (active).

For `O=C(NCCN1CCOCC1)/C(=C/c1ccc(F)cc1)NC(=O)c1ccccc1`, the inhibition is -17.8%.

Turning to `Cc1cccc(C)c1-n1nnnc1C(CCc1ccccc1)N1CCN(C/C=C/c2ccccc2)CC1` (configuration not stated), the inhibition is 4.21%.

On to `CC(C)n1cnc2c(Nc3cccc(Cl)c3)nc(N(CCO)CCCO)nc21`, for which the inhibition is 96.1% (active).

For the compound `CC(=O)OC[C@@H]1CN(Cc2ccccc2)C[C@H](n2cnc3c(NCc4ccco4)ncnc32)O1`, the inhibition was 4.43%.

Take `O=C(O)CCN1C(=O)CC2(CCCCC2)C1=O`: the inhibition is -1.96%.

Regarding `CCCCc1cc2c(s1)CCCC/C2=N/O`, the inhibition is 6.83%.

Regarding `Cc1cc(Br)ccc1NC(=O)c1cnc(N2CCN(c3ccccn3)CC2)c2ccccc12`, the inhibition is 64.2% (active).

On to `COc1ccccc1-n1c(SCC(=O)Nc2cccc(C(=O)O)c2)nnc1-c1ccccc1O`, for which the inhibition is -4.09%.

As for `S=C(NCCCc1cnc[nH]1)NCCCN(Cc1ccc(Cl)c(Cl)c1)c1ccc(Br)cn1`, the inhibition is 98.4% (active).

`O=C(NCc1ccncc1)c1ccc(NS(=O)(=O)c2cccc([N+](=O)[O-])c2)cc1`: the inhibition is -13.3%.

In the case of `O=S(=O)(c1cccs1)N1CCN(Cc2ccccc2)CC1`, the inhibition is 0.76%.

With `Cc1noc(C)c1C(=O)N1CCC1(C)C(=O)NS(=O)(=O)c1ccc(C#N)cc1` (configuration not stated), the inhibition was -15.2%.

In the case of `Cc1nccn1-c1ccc(NC(=O)[C@H]2O[C@@H](n3cnc4c(N)ncnc43)[C@H](O)[C@@H]2O)cc1`, the inhibition was 7.92%.

For `CCn1c(SCC(=O)Nc2ccc(C)cc2)nc2nc3c(cc2c1=O)CCCC3`, the inhibition was 10.5%.

Turning to `OCCC1CN(Cc2cccc(OC3CCCC3)c2)CCN1Cc1ccsc1` (configuration not stated), the inhibition is 18.8%.

As to `CC(=O)C1=CCC(c2ccccc2)N(S(=O)(=O)c2ccc(C)cc2)C1` (configuration not stated), the inhibition is 7.17%.

Take `CCOC(=O)C1CCCN(C(=O)c2ccc(N(C)C)cc2)CC1` (configuration not stated): the inhibition was -7.67%.

Consider `CC1(Cc2cccc(C#N)c2)C(=O)Nc2ccc(-c3cccc(C(F)(F)F)c3)cc21` (configuration not stated), for which the inhibition is 37%.

Consider `CCCNC(=O)c1cc(C2CCCCN2S(=O)(=O)c2ccc(C#N)cc2)on1` (configuration not stated), for which the inhibition is -6.28%.

`CSc1nnc(NC(=O)c2nc(S(=O)(=O)Cc3ccc(C)cc3)ncc2Cl)s1`: the inhibition is 103% (active).

In the case of `CCc1nc2c(OCCOc3ccc(F)cc3)cccn2c1N(C)C(=O)c1ccccc1F`, the inhibition was 14.6%.

On to `Nc1ncnc2c1ncn2[C@@H]1O[C@H](C(=O)NS(=O)(=O)c2c(Cl)nc3sccn23)[C@@H](O)[C@H]1O`, for which the inhibition is 8.22%.

Take `Cc1ccc2c(Cl)c(C(=O)Nc3nn[nH]n3)sc2c1`: the inhibition was -5.87%.

`CN(C)S(=O)(=O)N1CCN(c2ccc([N+](=O)[O-])cc2)CC1`: the inhibition is 14.5%.

For the compound `CS(=O)(=O)N1CCC(C(=O)N2CCN(c3ccccc3)CC2)CC1`, the inhibition is 8.23%.

Values taken from PubChem BioAssay AID588405 (Sanford-Burnham Center for Chemical Genomics, 2011).
